Bim-Mcl-1 – disrupts Bim peptide binding to human Mcl-1; inhibition, % at 10 µM; 190,000 compounds, 0.1% hits; Bead-based flow cytometry, Bim peptide-Mcl-1 binding; Q07820; in the data active = inhibition above about 40%;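 note: 0% = no compound tracer wells and 100% = peptide blocker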
Target sequence (Q07820 whole entry, looked up): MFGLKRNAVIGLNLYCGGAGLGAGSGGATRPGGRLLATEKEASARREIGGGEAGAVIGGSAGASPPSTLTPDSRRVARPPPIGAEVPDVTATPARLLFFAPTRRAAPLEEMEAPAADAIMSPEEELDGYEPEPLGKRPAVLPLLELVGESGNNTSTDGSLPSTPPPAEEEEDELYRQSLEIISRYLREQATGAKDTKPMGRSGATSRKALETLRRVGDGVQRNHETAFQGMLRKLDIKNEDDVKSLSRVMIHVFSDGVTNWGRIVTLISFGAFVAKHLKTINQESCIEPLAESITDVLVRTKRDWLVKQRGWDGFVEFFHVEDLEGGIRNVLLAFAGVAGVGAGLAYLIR
TNF death inh – inhibitors of TNF-alpha induced necroptosis in Jurkat FADD-/- cells. activation (protection from cell death), % at 10 µM. 220,000 compounds, 0.068% hits. AID 463075. Jurkat FADD-/- TNF necroptosis rescue, ATP luminescence, 24 h; 0 = TNF only, 100 = no-TNF cells;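 active = activation, meaning protection from cell death, of at least 50% relative to plate controls; inactive = activation below 50%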;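 note: necroptosis triggered by 40 ng/mL TNF-alpha added together with compound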
Mcl1 Bid PPI – disrupts binding of human Mcl-1 to Bid peptide; Q07820; TR-FRET Mcl-1/Bid-Dy647 peptide binding, 1536-well; inhibition, % at 21.7 µM; 220,000 compounds, 0.97% hits; AID 1021;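 active = compounds that cut the binding signal by more than half at the single screening dose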;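 note: His-tagged Mcl-1 with europium anti-His antibody binding Bid BH3 peptide; 0% = Mcl-1 plus peptide wells and 100% = peptide-only wells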
zVAD death inh – L929 zVAD cell death inhibition. L929 zVAD necroptosis rescue, ATP luminescence, 24 h; with zVAD 60 µM. viability rescue, % at 10 µM. 220,000 compounds, 0.38% hits;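 active = activation, scaled between plate controls, above about 75%, limit read from the data; inactive = activation under that limit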;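 note: 0% = zVAD with DMSO and 100% = DMSO alone without zVAD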
MCL1 BIM primary – MCL1-BIM-BH3 interaction inhibition (human); Q07820; GST-MCL1 / FITC-Bim-BH3 fluorescence polarization; inhibition, % at 10.9 µM; 320,000 compounds, 0.68% hits;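 active = inhibition above the mean inhibition of all tested compounds plus 3 SD, set per campaign, cut at about 40% in these data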;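 note: 0% = DMSO wells and 100% = unlabeled Bim-BH3 peptide control; higher means more loss of mP so more displacement of Bim peptide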
Mcl1-Noxa inh – disrupts binding of human Mcl-1 to Noxa peptide | Q07820 | TR-FRET Mcl-1/Noxa peptide binding, 2 h | inhibition, % at 21.7 µM | 220,000 compounds, 1.5% hits | AID 1022;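 active = compounds that cut the protein-peptide binding signal by more than 50% relative to plate controls in a single-dose test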;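 note: His-tagged Mcl-1 with rhodamine Noxa BH3 peptide and terbium anti-His antibody; 0% = Mcl-1 plus Noxa peptide wells and 100% = peptide-only wells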
Numbers without * were called inactive. Shown are actives, neighbours in structure and some others; about 2.4% of the full set was active somewhere.

`O=C(/C=C/c1cccc([N+](=O)[O-])c1)Nc1ccc(NC(=O)c2cccs2)cc1` gave Bim-Mcl-1 1, TNF death inh 2, Mcl1 Bid PPI 81*, zVAD death inh 1, MCL1 BIM primary 6 and Mcl1-Noxa inh 59*.
Cc1ccc(-c2n[nH]c(=S)n2C)cc1Cl was read as Bim-Mcl-1 -1, TNF death inh -1, Mcl1 Bid PPI -39, zVAD death inh 2, MCL1 BIM primary -18 and Mcl1-Noxa inh 53*.
For O=C(NCc1ccncc1)C(=O)Nc1nc(C23CC4CC(CC(C4)C2)C3)cs1 the results were Bim-Mcl-1 -4, TNF death inh -7, Mcl1 Bid PPI -33, zVAD death inh 28, MCL1 BIM primary 9 and Mcl1-Noxa inh -78.
For CCOc1ccc(C(=O)CCC(=O)N2CCN(c3ncccn3)CC2)cc1 the results were MCL1 BIM primary -19.
`CC(C)CCNC(=O)c1csc2c1CCCCC2` gave Bim-Mcl-1 -1, TNF death inh 11, Mcl1 Bid PPI 64*, zVAD death inh 4, MCL1 BIM primary 4 and Mcl1-Noxa inh 17.
`Cc1nc(C)n(C(C)CNS(=O)(=O)c2ccc(C)c(C)c2)n1` (stereo not given) gave MCL1 BIM primary 3.
Screening O=[N+]([O-])c1cc(-c2ccc(/C=N/c3nc4ccccn4c3-c3ccco3)o2)ccc1Cl returned Bim-Mcl-1 1, TNF death inh -6, Mcl1 Bid PPI 65*, zVAD death inh -1, MCL1 BIM primary 30 and Mcl1-Noxa inh 65*.
CC1=NN(c2ccccc2)C(=O)/C1=C/C=C/c1ccccc1 was read as Bim-Mcl-1 -2, TNF death inh -9, Mcl1 Bid PPI -10, zVAD death inh 0, MCL1 BIM primary 9 and Mcl1-Noxa inh 3.
`O=C(NC1CC1)[C@@H]1CSC2c3ccccc3C(=O)N21` (stereo not given in full) gave MCL1 BIM primary 6.
CCCCCCCCC[n+]1cccc2c3ccccc3ccc21 was read as Bim-Mcl-1 0, TNF death inh -20, Mcl1 Bid PPI -24, zVAD death inh 14, MCL1 BIM primary -3 and Mcl1-Noxa inh -1.
`Cn1c(SCC(=O)N=Nc2c(O)[nH]c3ccccc23)nc2ccccc21` gave Bim-Mcl-1 -7, TNF death inh 0, Mcl1 Bid PPI 83*, zVAD death inh 3, MCL1 BIM primary 10 and Mcl1-Noxa inh 42.
`COc1cc(C(=O)NCC(=O)N/N=C/c2ccccn2)cc(OC)c1OC` gave Bim-Mcl-1 -1, TNF death inh 0, Mcl1 Bid PPI 63*, zVAD death inh 2, MCL1 BIM primary 7 and Mcl1-Noxa inh -9.
O=[N+]([O-])c1ccc2[nH]c3nc4ccccc4nc3c2c1 was read as TNF death inh 3, Mcl1 Bid PPI 36, zVAD death inh -1, MCL1 BIM primary 23 and Mcl1-Noxa inh 64*.
CC(=O)NC(=S)Nc1ccc(NC(=S)NC(=O)/C=C/c2ccco2)cc1 was read as TNF death inh 2, Mcl1 Bid PPI 44, zVAD death inh 0, MCL1 BIM primary 2 and Mcl1-Noxa inh 66*.
For O=C(COC(=O)c1ccccc1Br)Nc1ccc2[nH]c(=O)[nH]c2c1 the results were MCL1 BIM primary -7.
`O=C(O)c1cc(C(=O)O)cc(-c2ccc(/C=c3/sc4nc5ccccc5n4c3=O)o2)c1` gave Bim-Mcl-1 1, TNF death inh 0, Mcl1 Bid PPI -32, zVAD death inh 1 and Mcl1-Noxa inh 54*.
`Cc1ccc(OCCCC(=O)N(C)CC(=O)Nc2ccccc2Cl)cc1` gave MCL1 BIM primary 0.
Cc1cc(-c2ccc(S(=O)(=O)N3CCCCC3)s2)on1 was read as MCL1 BIM primary 8.
Screening Cn1c(N)c(C(=O)Nc2ccccc2F)sc1=S returned TNF death inh 0, Mcl1 Bid PPI -31, zVAD death inh 1, MCL1 BIM primary 12 and Mcl1-Noxa inh 1.
Screening COC(=O)c1c(C)[nH]c(C(=O)C(C)OC(=O)c2cnc(C)cn2)c1C (stereo not given) returned MCL1 BIM primary -3.
`CCOCc1c(C(=O)OCC(=O)Nc2ccccc2C(N)=O)oc2ccccc12` gave MCL1 BIM primary 3.
Screening COc1cc(/C=C(\C#N)c2nc3ccccc3[nH]2)cc(OC)c1O returned Bim-Mcl-1 5, TNF death inh -2, Mcl1 Bid PPI -23, zVAD death inh 23, MCL1 BIM primary -95 and Mcl1-Noxa inh 72*.
Screening CCOC(=O)c1cc(C)[nH]c(=S)c1C#N returned Bim-Mcl-1 -4, TNF death inh 0, Mcl1 Bid PPI -47, zVAD death inh 1, MCL1 BIM primary 8 and Mcl1-Noxa inh 72*.
Screening CCCCC(=O)c1ccc(O)cc1 returned Bim-Mcl-1 4, TNF death inh -2, Mcl1 Bid PPI -17, zVAD death inh 1, MCL1 BIM primary 3 and Mcl1-Noxa inh 12.
`C=CCn1c(SCC(=O)Nc2ccc(-c3nc4ccc(C)cc4s3)cc2)nnc1-c1ccncc1` gave Bim-Mcl-1 -11, TNF death inh 1, Mcl1 Bid PPI -20, zVAD death inh 1, MCL1 BIM primary 7 and Mcl1-Noxa inh 63*.
For CCOc1ccc(C(C)=O)cc1N1C(=O)C2C3C=CC(O3)C2C1=O (stereo not given) the results were Bim-Mcl-1 0, TNF death inh -1, Mcl1 Bid PPI 8, zVAD death inh 1, MCL1 BIM primary -3 and Mcl1-Noxa inh 63*.
